The list shows a part of the results. Calls of active or inactive are those of the source.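 Rule for the calls: active = proliferation increase above 40% at any of the four tested concentrations; inactive = the rest.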
assay: MIN6 insulinoma cell replication enhancers – MIN6 cells, mouse, confirmation (AID 463095); details: MIN6 beta-cell proliferation, ATPlite luminescence, 48 h; series mostly up to 50 µM

Row | Structure (SMILES) | outcome
1 | O=C(N/N=C/c1c(O)n(Cc2ccccc2)c(=O)[nH]c1=O)c1ccccc1 | inactive
2 | c1cc2c(cc1CCNC1CCCCCC1)OCO2 | inactive
3 | COC(=O)COc1cc(C)cc2oc(=O)c3c(c12)CCCC3 | inactive
